These results are taken from PubChem BioAssay (NCATS).

Structures are written as SMILES. Several values for one entry are separate records, joined by “and”; a condition that tells them apart may be missing. Equal values may be shown once. Inconclusive results are not listed. Activity calls are given as the source filed them. Unless noted, calls come from the whole dose curve; as a rule, active = well fitted curve in the direction sought with a large enough effect; inconclusive = small, poorly fitted or top-dose-only effect, or another doubt; inactive = no such curve, though single readings can be large; an effect the other way counts as inactive or inconclusive.

Experiment [1] is described as follows: Cell Viability - LYMP1-003 - Assay at 40 hr (AID 964). Note: series mostly up to about 92 µM; % is set by controls: 0 for no effect and ±100 for the full control effect; nearly all actives have a fitted effect of over 60% in size. An outline of the steps: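 Luminescent ATP signal (CellTiter-Glo) served as the viability read-out after 40 hr compound treatment of human lymphoblastoid LYMP1-003 cells at 37 C. Decreases in ATP were fitted with the Hill equation to give AC50.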
Experiment [2] in a line: Cell Viability - LYMP2-013 (AID 970).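 Note: cells exposed to compound for 24 h at 37 °C; nearly all actives have a fitted effect of over 55% in size.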 Note: potency is the fitted concentration of half-maximal effect. An outline of the steps: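 Cytotoxicity is scored as a concentration-dependent drop in intracellular ATP in human lymphoblastoid cells after 24 hr compound exposure at 37 C. ATP is quantified by luciferase luminescence, and AC50 values come from Hill-equation modeling.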
For experiment [3], the target named is Glucocorticoid receptor (Homo sapiens) (UniProt P04150). As to the kind of experiment: qHTS assay for small molecule agonists of glucocorticoid receptor signaling (AID 588532; active = well fitted curve in the direction sought with a large enough effect in the signal ratio, with a control signal flat; the % refers to the signal ratio;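 note: 100% = dexamethasone at 0.1 µM and 0% = DMSO only wells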). As to conditions: HeLa MMTV-bla, beta-lactamase ratio, agonist, 18 h; stronger effect = higher value; percent of dexamethasone control, DMSO zero. An outline of the steps:
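Titration series, up to 92 uM, applied to GRE-bla HeLa cells for 18 h at 37 C. Detection by CCF4 FRET substrate after 2 h at RT.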
For orientation: In qHTS, concentration-response curves come from the screen itself.

The target in experiment [4] is Cytochrome P450 3A4 (Homo sapiens) (UniProt P08684). Description: qHTS Assay for Activators of Cytochrome P450 3A4 (AID 885). Note: nearly all actives have a fitted effect of over 65% in size. Summed up:
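Human CYP3A4 dealkylates Luciferin-PPXE to luciferin, which luciferase detection converts to light. Substrate was at its KM (25uM), buffer 200mM KPO4, reaction 60 min at RT.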

Experiment [5] has as its target Peroxisome proliferator-activated receptor gamma (Homo sapiens) (UniProt P37231). Description: qHTS assay for small molecule antagonists of peroxisome proliferator-activated receptor gamma signaling (AID 588537; active = well fitted inhibition curve with a large enough effect in the signal ratio, with a control signal flat, not every such curve was filed as active; the % refers to the signal ratio;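 note: reporter cells co-stimulated with 50 nM rosiglitazone agonist during compound treatment; % of control where 0% means no effect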). Summed up:
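Compounds are tested as concentration series for inhibition of rosiglitazone-driven (50 nM) reporter expression in GeneBLAzer PPAR-gamma-UAS-bla HEK293 cells. After 16 h at 37 C, CCF4 substrate is added for 2 h at room temperature and blue/green fluorescence is measured.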

The target of experiment [6] is Thyroid hormone receptor beta (Homo sapiens) (UniProt P10828). Description: qHTS assay for small molecule antagonists of thyroid hormone receptor beta signaling (AID 588547; active = well fitted inhibition curve with a large enough effect in the signal ratio, with a control signal flat, not every such curve was filed as active; the % refers to the signal ratio;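 note: cells stimulated with 0.4 nM T3 agonist during compound exposure; series mostly up to about 77 µM; % is set by controls: 0 for no effect and ±100 for the full control effect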). The conditions noted are these: TR-UAS-bla HEK293, beta-lactamase ratio, antagonist mode, 18 h. Summed up: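 TR-UAS-bla GripTite HEK293 cells in 2% charcoal/dextran FBS medium were preincubated 4 h at 37 C, given compound (0.59 nM to 92 uM) plus 0.4 nM T3 (final) for 18 h, then CCF4 for 2 h at RT; Hill fit gave IC50.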
Sequence of Thyroid hormone receptor beta (Homo sapiens) (P10828 whole entry, looked up): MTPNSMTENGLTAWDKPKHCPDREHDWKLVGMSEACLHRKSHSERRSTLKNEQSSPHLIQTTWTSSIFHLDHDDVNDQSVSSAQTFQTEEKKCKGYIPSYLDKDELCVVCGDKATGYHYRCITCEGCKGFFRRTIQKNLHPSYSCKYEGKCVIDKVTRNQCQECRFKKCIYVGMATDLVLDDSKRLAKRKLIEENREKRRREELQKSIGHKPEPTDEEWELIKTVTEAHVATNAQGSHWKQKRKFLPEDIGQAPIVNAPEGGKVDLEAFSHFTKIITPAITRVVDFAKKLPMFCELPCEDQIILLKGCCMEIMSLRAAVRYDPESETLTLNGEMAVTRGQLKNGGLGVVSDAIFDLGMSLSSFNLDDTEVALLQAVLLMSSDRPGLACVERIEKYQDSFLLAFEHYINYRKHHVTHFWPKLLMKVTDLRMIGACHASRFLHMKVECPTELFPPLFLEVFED

Experiment [7] can be described thus: qHTS assay for small molecule activators of the nuclear factor-kappa B (NF-kB) signaling pathway (AID 651749; active = well fitted activation curve with a large enough effect in the signal ratio; the % refers to the signal ratio; note: series mostly up to about 77 µM; % of control where 0% means no effect). As to conditions: NF-kB-bla ME-180 cells, beta-lactamase FRET ratio, 16 h; stronger effect = higher value. Summed up: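 Human ME-180 cervical cells with an NF-kB-bla construct; compounds added via 23 nL pin transfer, DMSO as vehicle; incubation 16 hr. Reporter activity measured by FRET disruption.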

Experiment [8] is described as follows: Cell Viability - LYMP2-024 (AID 988).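 Note: plate controls were DMSO only for no effect and 92 µM tetraoctylammonium bromide for full effect; nearly all actives have a fitted effect of over 60% in size.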 An outline of the steps:
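qHTS cytotoxicity, human lymphoblastoid line, complete medium; 24 h cpd treatment, 37 C; CellTiter-Glo ATP luminescence readout; tetraoctylammonium bromide positive control; AC50 via Hill fit.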

Experiment [9] in a line: qHTS assay for small molecule antagonists of peroxisome proliferator-activated receptor delta signaling (AID 588535; active = well fitted inhibition curve with a large enough effect in the signal ratio, with a control signal flat, not every such curve was filed as active; the % refers to the signal ratio;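 for max response: cells co-treated with a PPAR-delta agonist as stimulator during compound exposure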). The conditions noted are these: HEK293T PPARd-UAS-bla, beta-lactamase FRET ratio, 18 h; 460 nm channel. An outline of the steps: (§1)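 Inhibition of PPAR-delta response element-driven beta-lactamase expression is measured in HEK293T cells exposed to a compound titration series for 18 hrs at 37 C. Half-maximal inhibition comes from Hill equation fitting.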

Experiment [10] has as its target Peroxisome proliferator-activated receptor delta (Homo sapiens) (UniProt Q03181). The description is as above. Summed up:
as §1

Experiment [11] is described as follows: qHTS assay to identify small molecules that stimulate interleukin-8 (IL-8) secretion (AID 651758; active = well fitted activation curve with a large enough effect in the signal ratio; the % refers to the signal ratio; note: potency is the fitted concentration of half-maximal effect; for activation: 0% is about no effect). Summed up: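 Quantitative HTS in THP-1 monocytic cells at 2000 cells per well, with 16 hrs compound incubation at 37 C. IL-8 in the medium was then quantified by HTRF immunoassay, read after 1-3 hrs at room temperature.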
In experiment [12] the target is Retinoic acid receptor RXR-alpha (Homo sapiens) (UniProt P19793). As to the kind of experiment: qHTS assay for small molecule agonists of retinoid X receptor alpha signaling (AID 588544; calls by dose curve;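 note: 0% = DMSO basal wells and 100% = reference agonist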).
Sequence of Retinoic acid receptor RXR-alpha (Homo sapiens) (P19793 whole entry, looked up): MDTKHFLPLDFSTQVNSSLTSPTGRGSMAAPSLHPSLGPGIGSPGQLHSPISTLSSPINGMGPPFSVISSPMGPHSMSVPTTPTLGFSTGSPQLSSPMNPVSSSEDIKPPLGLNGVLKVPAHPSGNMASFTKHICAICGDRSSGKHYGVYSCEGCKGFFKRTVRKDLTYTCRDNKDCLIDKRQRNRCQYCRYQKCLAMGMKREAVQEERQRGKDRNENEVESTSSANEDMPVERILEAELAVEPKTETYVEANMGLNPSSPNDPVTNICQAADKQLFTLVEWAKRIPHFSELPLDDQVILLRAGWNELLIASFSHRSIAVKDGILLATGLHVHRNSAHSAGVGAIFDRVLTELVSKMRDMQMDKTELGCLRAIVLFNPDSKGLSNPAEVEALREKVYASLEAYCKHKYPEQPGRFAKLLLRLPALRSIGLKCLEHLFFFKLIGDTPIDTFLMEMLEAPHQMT
The target in experiment [13] is Bile acid receptor (Homo sapiens) (UniProt Q96RI1). Description: qHTS assay for small molecule antagonists of farnesoid X receptor signaling (AID 588526; calls by dose curve; note: potency is the fitted concentration of half-maximal effect). Summed up:
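Concentration-response titrations were fitted to the Hill equation for half-maximal inhibition and maximal response, with data normalised to 50 uM chenodeoxycholic acid and DMSO control wells. Cells: FXR-UAS-bla HEK293T, dialyzed FBS.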

Sequence of Glucocorticoid receptor (Homo sapiens) (P04150 whole entry, looked up): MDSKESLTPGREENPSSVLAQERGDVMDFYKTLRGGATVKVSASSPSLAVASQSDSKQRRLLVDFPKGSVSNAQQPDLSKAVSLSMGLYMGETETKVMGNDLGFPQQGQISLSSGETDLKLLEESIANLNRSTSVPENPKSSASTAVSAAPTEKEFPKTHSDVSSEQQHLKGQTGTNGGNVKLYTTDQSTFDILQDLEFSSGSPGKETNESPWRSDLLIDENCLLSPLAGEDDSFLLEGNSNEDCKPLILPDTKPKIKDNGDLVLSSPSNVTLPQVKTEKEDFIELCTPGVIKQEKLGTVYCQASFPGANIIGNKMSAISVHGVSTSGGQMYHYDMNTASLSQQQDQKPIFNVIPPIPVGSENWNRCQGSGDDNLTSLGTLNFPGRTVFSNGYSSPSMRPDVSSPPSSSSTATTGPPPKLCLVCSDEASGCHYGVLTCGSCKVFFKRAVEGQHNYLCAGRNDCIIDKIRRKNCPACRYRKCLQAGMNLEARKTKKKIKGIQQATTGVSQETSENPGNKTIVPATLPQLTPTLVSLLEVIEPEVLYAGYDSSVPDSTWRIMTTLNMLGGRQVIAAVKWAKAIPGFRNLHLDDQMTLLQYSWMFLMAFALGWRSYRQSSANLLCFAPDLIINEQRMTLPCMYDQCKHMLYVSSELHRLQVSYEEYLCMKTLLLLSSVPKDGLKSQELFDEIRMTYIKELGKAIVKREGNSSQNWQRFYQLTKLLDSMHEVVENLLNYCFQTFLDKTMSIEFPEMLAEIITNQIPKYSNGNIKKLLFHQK
Sequence of Bile acid receptor (Homo sapiens) (Q96RI1 whole entry, looked up): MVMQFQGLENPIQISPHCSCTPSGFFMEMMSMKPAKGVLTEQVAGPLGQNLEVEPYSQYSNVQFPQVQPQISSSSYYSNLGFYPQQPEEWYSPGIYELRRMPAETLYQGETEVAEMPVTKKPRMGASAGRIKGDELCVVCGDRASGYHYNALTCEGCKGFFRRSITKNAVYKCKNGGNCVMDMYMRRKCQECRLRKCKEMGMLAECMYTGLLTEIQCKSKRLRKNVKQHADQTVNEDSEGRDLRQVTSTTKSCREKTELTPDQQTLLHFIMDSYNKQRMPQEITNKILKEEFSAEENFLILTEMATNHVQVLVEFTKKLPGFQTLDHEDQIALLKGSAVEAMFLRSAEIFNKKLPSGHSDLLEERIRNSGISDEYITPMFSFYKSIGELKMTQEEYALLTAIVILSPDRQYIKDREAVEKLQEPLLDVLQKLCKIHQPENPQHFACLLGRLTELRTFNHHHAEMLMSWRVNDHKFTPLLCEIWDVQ
Sequence of Peroxisome proliferator-activated receptor delta (Homo sapiens) (Q03181 whole entry, looked up): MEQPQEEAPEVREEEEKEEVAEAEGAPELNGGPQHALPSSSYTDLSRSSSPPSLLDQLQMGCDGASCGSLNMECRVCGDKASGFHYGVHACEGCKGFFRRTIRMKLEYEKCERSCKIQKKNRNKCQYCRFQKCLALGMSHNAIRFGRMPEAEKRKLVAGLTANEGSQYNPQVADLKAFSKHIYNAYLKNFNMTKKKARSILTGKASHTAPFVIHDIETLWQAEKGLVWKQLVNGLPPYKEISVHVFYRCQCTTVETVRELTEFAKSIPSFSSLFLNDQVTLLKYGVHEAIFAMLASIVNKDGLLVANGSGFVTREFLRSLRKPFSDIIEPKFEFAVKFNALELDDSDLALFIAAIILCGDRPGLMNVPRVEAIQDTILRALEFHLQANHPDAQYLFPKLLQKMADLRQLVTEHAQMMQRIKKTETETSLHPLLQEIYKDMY
Sequence of Cytochrome P450 3A4 (Homo sapiens) (P08684 whole entry, looked up): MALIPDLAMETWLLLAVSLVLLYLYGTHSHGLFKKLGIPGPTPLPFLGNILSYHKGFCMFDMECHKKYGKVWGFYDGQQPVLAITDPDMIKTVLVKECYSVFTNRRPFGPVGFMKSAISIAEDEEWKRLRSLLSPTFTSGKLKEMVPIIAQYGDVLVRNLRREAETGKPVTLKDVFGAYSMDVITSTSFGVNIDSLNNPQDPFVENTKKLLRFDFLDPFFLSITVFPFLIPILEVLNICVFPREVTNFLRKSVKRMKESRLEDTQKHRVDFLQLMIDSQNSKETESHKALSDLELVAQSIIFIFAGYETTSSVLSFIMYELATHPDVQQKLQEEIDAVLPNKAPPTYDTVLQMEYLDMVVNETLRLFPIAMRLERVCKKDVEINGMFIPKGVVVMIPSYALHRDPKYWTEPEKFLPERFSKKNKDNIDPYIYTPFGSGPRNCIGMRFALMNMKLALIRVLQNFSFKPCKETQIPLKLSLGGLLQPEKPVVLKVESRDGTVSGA
Sequence of Peroxisome proliferator-activated receptor gamma (Homo sapiens) (P37231 whole entry, looked up): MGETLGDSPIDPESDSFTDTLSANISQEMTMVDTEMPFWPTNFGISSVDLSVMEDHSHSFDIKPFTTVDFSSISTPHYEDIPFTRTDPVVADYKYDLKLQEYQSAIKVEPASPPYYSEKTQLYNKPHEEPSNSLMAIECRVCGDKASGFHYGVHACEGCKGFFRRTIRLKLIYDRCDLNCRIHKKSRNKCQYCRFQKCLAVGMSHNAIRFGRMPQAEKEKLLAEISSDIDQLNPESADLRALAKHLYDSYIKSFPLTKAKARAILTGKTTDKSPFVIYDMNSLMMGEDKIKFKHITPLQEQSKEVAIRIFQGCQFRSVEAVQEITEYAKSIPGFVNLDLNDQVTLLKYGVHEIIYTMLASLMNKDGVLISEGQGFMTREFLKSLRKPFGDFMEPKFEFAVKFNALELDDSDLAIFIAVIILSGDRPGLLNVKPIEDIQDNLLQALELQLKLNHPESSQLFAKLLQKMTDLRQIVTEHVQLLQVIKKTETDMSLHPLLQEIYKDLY

Consider `CCOc1ccc2nc(N)sc2c1`, for which the Potency entry in [1] and in experiment [2] was “inactive” in each case. The activation in [3] is -9.89% (inactive).

In the case of `Nc1ccc(N=Nc2ccccc2)c(N)c1`, the Potency entry in experiment [4], in experiment [1], in experiment [2] and in experiment [5] was “inactive” each time. Also, the activity change % (negative = inhibition) in [6] is 1.36% (inactive). In addition, in experiment [7], the activation is -1.7% (inactive).

Regarding `CCN(CC)c1ccc2c(C)cc(=O)oc2c1`, the Potency entry in experiment [8] and in [5] was “inactive” throughout.

`O=[N+]([O-])c1cc(Cl)c(Cl)c(Cl)c1Cl`: the activation in experiment [3] is 0.473% (inactive); in experiment [7], -0.62% (inactive). Further, the max response in experiment [9] was 8.11%. The result in [10] was inactive. For the same molecule, the activity change % (negative = inhibition) in experiment [6] is 1.99% (inactive).

For `Nc1ccccc1O`, the Potency result in [8] was “inactive”. Also, in experiment [3], the activation was 7.62% (inactive). In experiment [9], the max response worked out at 17.2%. Besides, the result in [10] was inactive. Moreover, the activity change % (negative = inhibition) in [6] is -12.3% (inactive). Further, the Potency in experiment [11] was 66.8 µM (active).

With `Oc1ccc2c(c1)OCO2`, the Potency entry in [1], in [2], in experiment [8] and in experiment [11] was “inactive” in each case. The activation in [3] was -0.95% (inactive).

Regarding `Cc1cccnc1`, the Potency entry in experiment [8] and in experiment [12] was “inactive” in each case. Further, in experiment [7], the activation is -0.701% (inactive).

`c1ccc(CSCc2ccccc2)cc1`: the Potency result in [2], in experiment [8], in experiment [5] and in experiment [12] was “inactive” each time. Moreover, the max response in [9] stood at 13.7%. In addition, in [10], the call was inactive. In addition, the activation in experiment [7] is -0.1% (inactive).

For `C=C(C#N)C(=O)OCC`, the Potency result in [1], in experiment [8] and in [12] was “inactive” in each case. For the same molecule, in experiment [9], the max response was -32.1%. The call in experiment [10] was inactive. Also, in experiment [6], the activity change % (negative = inhibition) was 4.82% (inactive).

As for `CC(/C=C/C=C(C)/C=C/C(=O)O)=C\C=C\C=C(C)\C=C\C=C(C)\C=C\C(=O)O`, the Potency result in experiment [1], in experiment [2], in experiment [8], in experiment [13] and in experiment [12] was “inactive” throughout. The activity change % (negative = inhibition) in experiment [6] was -2.15% (inactive). In [7], the activation was -1.49% (inactive).

As to `Brc1cc(Oc2cc(Br)c(Br)c(Br)c2Br)c(Br)c(Br)c1Br`, the Potency entry in experiment [1], in [2], in experiment [8] and in experiment [5] was “inactive” in each case. Further, the max response in experiment [9] is 14.5% and 36.5%. Further, in experiment [10], the molecule was classed as inactive. The activation in experiment [7] is 2.9% (inactive) and 0.823% (inactive).

As to `O=[N+]([O-])c1ccccc1Nc1ccccc1`, the Potency entry in experiment [12] is “inactive”. The activity change % (negative = inhibition) in experiment [6] is 8.34% (inactive).

`CCc1ccc(C(c2ccc(CC)cc2)C(Cl)Cl)cc1`: the Potency entry in experiment [1] and in [8] was “inactive” throughout.

Consider `C[Si](C)(C)Cl`, for which the Potency result in [1], in [2], in [8], in experiment [13] and in experiment [12] was “inactive” throughout. The activation is 10.5% (inactive) in experiment [3] and 1.18% (inactive) in experiment [7]. The activity change % (negative = inhibition) in experiment [6] is -7.14% (inactive).

Consider `c1ccncc1`, for which the Potency result in experiment [2] and in experiment [5] was “inactive” in each case. The activity change % (negative = inhibition) in [6] is -8.3% (inactive).

Consider `S=C(NC1CCCCC1)NC1CCCCC1`, for which the Potency entry in experiment [4], in [8], in experiment [5] and in experiment [12] was “inactive” in each case. For the same molecule, the figures for the activation in experiment [3] and in experiment [7] were 9% (inactive) and -0.887% (inactive), respectively. Moreover, the max response in experiment [9] is -15.4%. Besides, the result in experiment [10] was inactive.

As to `C=CC1CO1` (centres undefined), the Potency result in [1], in [2], in [5] and in [12] was “inactive” in each case. For the same molecule, the activation in [3] was -10.4% (inactive).

`Cc1c(C(=O)O)c(O)cc2c1C(=O)c1c(O)c([C@H]3O[C@H](CO)[C@@H](O)[C@H](O)[C@H]3O)c(O)c(O)c1C2=O`: the Potency result in [4] and in experiment [13] was “inactive” in each case. Besides, the max response in experiment [9] stood at 28.9%. The molecule was called inactive in experiment [10].

On to `Nc1ccc2c(c1)C(=O)c1ccccc1C2=O`, for which the Potency result in [2] and in [8] was “inactive” in each case. Besides, the activation in [3] is -3.44% (inactive) and 1.5% (inactive). Also, the max response in experiment [9] was -6.52%. Besides, in experiment [10], the outcome was inactive. Moreover, in experiment [6], the activity change % (negative = inhibition) was -15.9% (inactive).

For `O=C1OC(=O)c2ccccc21`, the Potency entry in [13] was “inactive”. In experiment [9], the max response is -31.3%. For the same molecule, in experiment [10], the molecule was classed as inactive. The activity change % (negative = inhibition) in experiment [6] is 1.82% (inactive). For the same molecule, the activation in experiment [7] is 0.114% (inactive).

For `O=[N+]([O-])c1cccc(I)c1`, the Potency result in [1], in experiment [8] and in [12] was “inactive” in each case. The max response in experiment [9] was 12.5%. In addition, the molecule was called inactive in [10]. The activation in experiment [7] was -0.0255% (inactive).

On to `CCCCC(CC)COP(=O)(OCC(CC)CCCC)OCC(CC)CCCC` (centres undefined), for which the Potency entry in experiment [1], in experiment [2], in [8], in experiment [5] and in experiment [12] was “inactive” each time. Also, the max response in [9] is 38.7%. Moreover, in experiment [10], the molecule was classed as inactive.

Turning to `Nc1ccc(N)c(Cl)c1`, the Potency entry in [4] and in experiment [12] was “inactive” each time. In addition, in [9], the max response was -6.58%. For the same molecule, the molecule was classed as inactive in experiment [10]. The activity change % (negative = inhibition) in [6] was -7.72% (inactive).

As to `Nc1cnn([C@@H]2O[C@H](CO)[C@@H](O)[C@H]2O)c(=O)n1`, the Potency result in experiment [1] and in [8] was “inactive” each time. Besides, the Potency was 25.1 µM (active) in experiment [13] and 75 µM (active) in experiment [11]. Also, in [3], the activation is -5.2% (inactive).

Take `CCCCOC(=O)COc1ccc(Cl)cc1Cl`: the Potency entry in experiment [13], in experiment [5], in experiment [12] and in experiment [11] was “inactive” throughout. Further, the activity change % (negative = inhibition) in experiment [6] was 7.32% (inactive) and -4.27% (inactive).

On to `O=C=Nc1ccc(Cl)c(Cl)c1`, for which, in experiment [7], the activation was 7.4% (inactive).

As to `Nc1cc([N+](=O)[O-])ccc1O`, the Potency entry in experiment [2], in [8] and in [5] was “inactive” throughout. The activation in experiment [3] is -3.65% (inactive) and -4.48% (inactive); in [7] it was -0.245% (inactive) and -0.938% (inactive). The max response in [9] is 32.9% and 36.8%. Moreover, the outcome in [10] was inactive. Besides, in experiment [6], the activity change % (negative = inhibition) was 11.2% (inactive) and 4.34% (inactive).

As for `O=C(O)c1ccc([N+](=O)[O-])cc1`, the Potency entry in [1] and in [13] was “inactive” throughout. Further, the activation is 3.87% (inactive) and 0.51% (inactive) in experiment [3]; -1.53% (inactive) and -0.205% (inactive) in [7]. Further, in experiment [9], the max response was determined as 8.52%. In experiment [10], the result was inactive. For the same molecule, the activity change % (negative = inhibition) in experiment [6] was -4.73% (inactive).

As for `C/C=C/C=C/C=O`, in experiment [2], the Potency is 39.8 µM (active). For the same molecule, the activation in experiment [3] is -0.282% (inactive). Also, the max response in [9] is 13.6%. Further, in experiment [10], the molecule was called inactive. Besides, in [5], the Potency entry was “inactive”.
